Structures are written as SMILES. Results filed as inconclusive are left out. Where a call stands in place of a potency, no number is given. Active and inactive are the calls of the source. The call rests on the fitted dose curve; in most records, active means well fitted curve in the direction sought with a large enough effect; inconclusive means small, poorly fitted or top-dose-only effect, or another doubt; inactive means no such curve, though single readings can be large; an effect the other way counts as inactive or inconclusive.

Cytochrome P450 3A4 (Homo sapiens), sequence (P08684 whole entry, looked up): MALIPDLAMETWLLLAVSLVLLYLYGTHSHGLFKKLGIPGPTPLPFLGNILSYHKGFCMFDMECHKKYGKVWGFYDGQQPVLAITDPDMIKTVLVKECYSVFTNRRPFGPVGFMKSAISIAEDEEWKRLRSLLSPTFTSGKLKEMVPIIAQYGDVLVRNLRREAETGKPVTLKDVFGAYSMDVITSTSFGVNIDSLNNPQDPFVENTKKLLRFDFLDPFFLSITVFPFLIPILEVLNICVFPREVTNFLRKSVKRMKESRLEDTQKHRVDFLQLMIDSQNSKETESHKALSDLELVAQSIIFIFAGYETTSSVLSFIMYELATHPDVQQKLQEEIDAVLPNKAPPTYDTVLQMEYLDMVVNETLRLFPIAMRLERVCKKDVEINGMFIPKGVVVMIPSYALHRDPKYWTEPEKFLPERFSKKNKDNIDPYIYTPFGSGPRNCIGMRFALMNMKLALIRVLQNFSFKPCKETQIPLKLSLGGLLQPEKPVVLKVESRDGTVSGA

The first test concerns the target Cytochrome P450 3A4 (Homo sapiens) (UniProt P08684). In words: qHTS Assay for Inhibitors and Substrates of Cytochrome P450 3A4 (AID 884). Further: nearly all actives have a fitted effect of over 50% in size. Further: potency means the concentration at half of the fitted maximal effect. To be noted: recombinant CYP3A4, Luciferin-PPXE luminescence; series mostly up to 57.1 µM. An outline of the steps:
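Luminescent readout of luciferin produced by CYP3A4 (20 nM) dealkylation of Luciferin-PPXE, 25 uM (its KM). NADPH-driven reaction ran 60 min at RT after 10 min compound preincubation; data scaled to 57 uM ketoconazole as 100% inhibition.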
For `CC(C)OC(=O)Nc1cccc(Cl)c1`, the Potency result was “inactive”.
Turning to `CNC(=O)Oc1cccc2c1OC(C)(C)O2`, the Potency entry was “inactive”.
On the same count and under the same terms, the result for `CC[C@@H]1CN2CC[C@@H]1C[C@H]2[C@H](O)c1ccnc2ccc(OC)cc12` reads “inactive”.
As to `CC(=O)CC1CCCCN1` (configuration not stated), the Potency entry is “inactive”.
On the same count and under the same terms, in the case of `CC(C)c1cc2c(c(O)c1O)[C@]1(C(=O)O)CCCC(C)(C)C1CC2` (some centres not stated) it was 0.316 µM (active); in that of `COc1cc(C2c3cc4c(cc3C(O)C3COC(=O)C23)OCO4)cc(OC)c1O` (configuration not stated), 6.31 µM (active).
Take `C/C=C(\C)C(=O)OC1CC(OC(C)=O)[C@@]2(C(=O)OC)COC3C2[C@@]12CO[C@](O)(C(=O)OC)C2[C@](C)(C12OC1(C)C1CC2OC2OC=C[C@]21O)C3O` (some centres not stated): the Potency is 12.6 µM (active).
Still for that read-out and setting: the result for `COC(=O)COc1cc(Cl)c(Cl)cc1Cl` reads “inactive”; that for `O=c1cccc2n1CC1CC2CN2CCCCC12` (configuration not stated), “inactive”.
With `O=C1CCCC2[C@@H]3CCCN4CCC[C@@H](CN12)C34` (some centres not stated), the Potency result was “inactive”.
The same measure, in the same setting: in the case of `CCCCSP(=O)(SCCCC)SCCCC` it was “inactive”.
Turning to `CCS(=O)CCSP(=O)(OC)OC` (configuration not stated), the Potency entry was “inactive”.
For the compound `OCC1CCCN2CCCCC12` (configuration not stated), the Potency result is “inactive”.
For the compound `COP(N)(=O)SC` (configuration not stated), the Potency entry is “inactive”.
Take `C[C@@]12CCC(=O)C[C@@H]1CC[C@@H]1[C@@H]2CC[C@]2(C)C(=O)CC[C@@H]12`: the Potency result was “inactive”.
The same measure, in the same setting: the result for `O=C(CC[N+](=O)[O-])OCC1OC(O)C(OC(=O)CC[N+](=O)[O-])[C@@H](OC(=O)CC[N+](=O)[O-])C1OC(=O)CC[N+](=O)[O-]` (some centres not stated) reads “inactive”.
As for `CC(C)N1C(=O)c2ccccc2NS1(=O)=O`, the Potency entry was “inactive”.
For the compound `C=C[C@H]1CN2CCC1C[C@@H]2C(O)c1ccnc2ccccc12` (some centres not stated), the Potency result was “inactive”.
Still for that read-out and setting: in the case of `O=C(O)COc1cc(Cl)c(Cl)cc1Cl` it was “inactive”; in that of `COC1CC(OC2CC[C@@]3(C=O)C4CC[C@]5(C)C(C6=CC(=O)OC6)CC[C@@]5(O)C4CC[C@]3(O)C2)OC(C)C1O` (some centres not stated), “inactive”; in that of `C[C@]12CCC(=O)C=C1CCc1ccc(O)cc12`, 25.1 µM (active).
On the same count and under the same terms, the result for `CC1OC(O[C@@H]2C(O)CC(O[C@@H]3C(O)C[C@@H](OC4CC[C@]5(C)[C@H](CC[C@H]6[C@@H]5CC[C@]5(C)C(C7=CC(=O)OC7)C(O)C[C@@]65O)C4)OC3C)OC2C)CC(O)C1O` (some centres not stated) reads “inactive”; that for `CC1(C)C(O)CC(O)[C@]2(C)C1CC(=O)[C@]1(C)C2CC[C@@]2(C)C(c3ccoc3)OC(=O)C3OC321` (some centres not stated), 6.31 µM (active); that for `CCC(=O)Nc1ccc(Cl)c(Cl)c1`, 15.8 µM (active).
For the compound `CNC(=O)CSP(=S)(OC)OC`, the Potency entry was “inactive”.
With `C[C@@]12CCC(Cl)C[C@H]1CCC1C2CC[C@]2(C)C(=O)CCC12` (some centres not stated), the Potency entry is “inactive”.
With `N#Cc1c(Cl)cccc1Cl`, the Potency result was “inactive”.
As for `C[C@]1(C(=O)O)CCC[C@]2(C)c3cc(O)ccc3CC[C@@H]12`, the Potency result is “inactive”.
For `CC(C)(C)[C@]1(O)C[C@@H]2OC(=O)C[C@@]23C(=O)O[C@@H]2OC(=O)[C@H](O)[C@]213`, the Potency result is “inactive”.
For `COc1nc(NC(C)C)nc(NC(C)C)n1`, the Potency entry is “inactive”.
In the case of `COC1=CC23CCCN2CCc2cc4c(cc2C3C1O)OCO4` (configuration not stated), the Potency is 31.6 µM (active).
The same measure, in the same setting: in the case of `CCc1cccc(C)c1N(C(=O)CCl)C(C)COC` (configuration not stated) it was “inactive”.
Still for that read-out and setting: the result for `CNC(=O)Oc1ccccc1OC(C)C` reads “inactive”; that for `CC1CC[C@@]2(NC1)O[C@@H]1C[C@H]3C4CC=C5C[C@@H](O)CC[C@]5(C)C4CC[C@]3(C)[C@H]1[C@@H]2C` (some centres not stated), “inactive”.

The target is the same in another test. In words: qHTS Assay for Activators of Cytochrome P450 3A4 (AID 885). Further: nearly all actives have a fitted effect of over 65% in size. To be noted: recombinant CYP3A4, Luciferin-PPXE luminescence, 60 min; series mostly up to 57.1 µM. An outline of the steps: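 Using 20nM recombinant human CYP3A4 in potassium phosphate (200mM), substrate Luciferin-PPXE at 25uM, luminescent luciferin detection followed a 60-min RT NADPH reaction; data scaled to 57 uM ketoconazole.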
A general note: qHTS replaces the single test concentration by a dilution series.
`CC(C)c1cc2c(c(O)c1O)[C@]1(C(=O)O)CCCC(C)(C)C1CC2` (some centres not stated): the Potency result was “inactive”.
Consider `COc1cc(C2c3cc4c(cc3C(O)C3COC(=O)C23)OCO4)cc(OC)c1O` (configuration not stated), for which the Potency entry is “inactive”.
On to `C/C=C(\C)C(=O)OC1CC(OC(C)=O)[C@@]2(C(=O)OC)COC3C2[C@@]12CO[C@](O)(C(=O)OC)C2[C@](C)(C12OC1(C)C1CC2OC2OC=C[C@]21O)C3O` (some centres not stated), for which the Potency result is “inactive”.
`C[C@]12CCC3C(CC[C@H]4C[C@@H](O)CC[C@]34C)[C@@H]1CCC2=O` (some centres not stated): the Potency entry was “inactive”.
As to `CC(C)(C)C(=O)C(Oc1ccc(Cl)cc1)n1cncn1` (configuration not stated), the Potency entry is “inactive”.
`CCN1C[C@@]2(COC(=O)c3ccccc3N3C(=O)CC(C)C3=O)CC[C@H](OC)[C@]34C5C[C@@H]6[C@@H](OC)C[C@@](O)(C5[C@H]6OC)[C@@](O)(C13)[C@@H](OC)C24` (some centres not stated): the Potency entry was “inactive”.
`C[C@]12CCC(=O)C=C1CCc1ccc(O)cc12`: the Potency result is “inactive”.
Turning to `CC1(C)C(O)CC(O)[C@]2(C)C1CC(=O)[C@]1(C)C2CC[C@@]2(C)C(c3ccoc3)OC(=O)C3OC321` (some centres not stated), the Potency entry was “inactive”.
For `CCC(=O)Nc1ccc(Cl)c(Cl)c1`, the Potency entry was “inactive”.
`COC1=CC23CCCN2CCc2cc4c(cc2C3C1O)OCO4` (configuration not stated): the Potency result was “inactive”.

Test system in a further test: not listed separately
In words: Confirmation and Secondary Assay for Modulators of Hemoglobin Beta Chain Splicing at IVS2 654 locus (AID 910).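 Further: HeLa cells stably carrying EGFP split by mutant beta-globin IVS2-654 intron; per-well total GFP intensity by laser scanning cytometry after 2-day treatment.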 The following applies: HeLa EGFP-654 splicing reporter, GFP fluorescence, 48 h; series mostly up to 46.1 µM. The essentials: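 Readout: per-well total peak green fluorescence (488 nm ex, 500–520 nm em) from objects 5–250 µm, reflecting correct splicing of an EGFP-654 reporter. Compounds were applied for 2 days at 37 °C to overnight-plated HeLa EGFP-654 cells; controls were DMSO and 500 nM IVS2-654 PNA.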
For `CC(C)OC(=O)Nc1cccc(Cl)c1`, the Potency result was “inactive”.
Same read-out and setting: in the case of `CNC(=O)Oc1cccc2c1OC(C)(C)O2` it was “inactive”; in that of `COc1cc(C2c3cc4c(cc3C(O)C3COC(=O)C23)OCO4)cc(OC)c1O` (configuration not stated), “inactive”; in that of `C/C=C(\C)C(=O)OC1CC(OC(C)=O)[C@@]2(C(=O)OC)COC3C2[C@@]12CO[C@](O)(C(=O)OC)C2[C@](C)(C12OC1(C)C1CC2OC2OC=C[C@]21O)C3O` (some centres not stated), “inactive”.
On to `CCCCSP(=O)(SCCCC)SCCCC`, for which the Potency result was “inactive”.
Take `CCS(=O)CCSP(=O)(OC)OC` (configuration not stated): the Potency entry is “inactive”.
Same read-out and setting: the result for `OCC1CCCN2CCCCC12` (configuration not stated) reads “inactive”; that for `COP(N)(=O)SC` (configuration not stated), “inactive”.
Take `C[C@@]12CCC(=O)C[C@@H]1CC[C@@H]1[C@@H]2CC[C@]2(C)C(=O)CC[C@@H]12`: the Potency result was “inactive”.
Same read-out and setting: in the case of `O=C(CC[N+](=O)[O-])OCC1OC(O)C(OC(=O)CC[N+](=O)[O-])[C@@H](OC(=O)CC[N+](=O)[O-])C1OC(=O)CC[N+](=O)[O-]` (some centres not stated) it was “inactive”; in that of `CC(C)(C)C(=O)C(Oc1ccc(Cl)cc1)n1cncn1` (configuration not stated), “inactive”; in that of `CC(C)N1C(=O)c2ccccc2NS1(=O)=O`, “inactive”.
The same measure, in the same setting: in the case of `COC1CC(OC2CC[C@@]3(C=O)C4CC[C@]5(C)C(C6=CC(=O)OC6)CC[C@@]5(O)C4CC[C@]3(O)C2)OC(C)C1O` (some centres not stated) it was “inactive”; in that of `C[C@]12CCC(=O)C=C1CCc1ccc(O)cc12`, “inactive”.
In the case of `CCC(=O)Nc1ccc(Cl)c(Cl)c1`, the Potency entry was “inactive”.
For `N#Cc1c(Cl)cccc1Cl`, the Potency entry is “inactive”.
Same read-out and setting: the result for `COC1=CC23CCCN2CCc2cc4c(cc2C3C1O)OCO4` (configuration not stated) reads “inactive”; that for `CCc1cccc(C)c1N(C(=O)CCl)C(C)COC` (configuration not stated), “inactive”.
